Here are results for 21 molecules from PubChem BioAssay (NCI).

The nature of assay [1]: NCI Yeast Anticancer Drug Screen. Data for the rad50 strain (AID 155).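 Also: 0% = growth of vehicle-only cultures of the same strain.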 Particulars: S. cerevisiae rad50 strain growth inhibition; at 50.0 µM; stronger effect = higher value. Summed up:
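Relative growth inhibition (compound vs vehicle) was measured in yeast with a defined repair-gene alteration.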

The nature of assay [2]: NCI Yeast Anticancer Drug Screen. Data for the mec2-1 strain (AID 157). The note with it: S. cerevisiae mec2-1 strain, at 50.0 µM, stronger effect = higher value. The essentials:
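Vehicle-treated cultures served as reference for growth inhibition of compound-exposed mec2-1 yeast.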

Assay [3] can be described thus: NCI Yeast Anticancer Drug Screen. Data for the sgs1 mgt1 strain (AID 161).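 Also: 0% = growth of cultures given vehicle only.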 Particulars: S. cerevisiae sgs1 mgt1 strain, at 50.0 µM, stronger effect = higher value. The essentials: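 Mutant yeast exposed to compound; growth scored against vehicle-only wells.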
Assay [4] can be described thus: NCI Yeast Anticancer Drug Screen. Data for the cln2 rad14 strain (AID 165).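 Also: 0% = growth equal to vehicle treated cultures.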 The note with it: S. cerevisiae cln2 rad14 strain, at 50.0 µM, stronger effect = higher value. The essentials:
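Each compound was tested on cln2 rad14 yeast. Inhibition of growth was calculated against vehicle-exposed controls.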

A short description of assay [5]: NCI Yeast Anticancer Drug Screen. Data for the bub3 strain (AID 167). The note with it: S. cerevisiae bub3 mutant strain, at 50.0 µM, stronger effect = higher value. The essentials:
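Screening used yeast with an engineered genetic alteration affecting cell cycle control. Compound-exposed cultures were compared with vehicle cultures, and reduced growth was taken as inhibition.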

Assay [6] in a line: NCI Yeast Anticancer Drug Screen. Data for the mlh1 rad18 strain (AID 175). The note with it: S. cerevisiae mlh1 rad18 strain growth inhibition; at 50.0 µM; stronger effect = higher value. The essentials:
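Vehicle-treated cultures served as the reference for growth inhibition in a yeast strain carrying DNA damage repair alterations exposed to each compound.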

Each structure is given as a SMILES string. The panel holds about 79,000 compounds, 15% with a hit somewhere; the sample as a whole holds those more often. Unmarked numbers belong to inactive results. Activity calls are given as the source filed them. Rule as the data show it: active = growth inhibition above about 70%; inactive = the rest.

Turning to `COc1ccc(-c2cc(=O)c3cccc(CC(=O)O)c3o2)cc1`, the growth inhibition in assay [1] was 8.2%; in assay [2], 11.7%; in assay [3], -0.3%; in assay [4] it was 31.1%; in assay [5], 2.05%; in assay [6], 18.4%.

Regarding `Cc1cc(NN)c2cc3c(cc2n1)OCO3`, the growth inhibition in assay [1] was 12.4%; in assay [2], -2.6%; in assay [3], 5.05%; in assay [4], -46%; in assay [5] it was -5.7%; in assay [6] it was 24.1%.

Turning to `Cc1cc([N+](=O)[O-])ccc1NC(=O)C(Br)C(Br)C(=O)O` (stereo unspecified), the growth inhibition was 31.1% in assay [1]; 64.5% in assay [2]; 75.9% (active) in assay [3]; 15.8% in assay [4]; 75.8% (active) in assay [5]; 49.1% in assay [6].

As to `CCOC(=O)CN1CN(CCc2ccccc2)CC(C)(C)C1OCC` (stereo unspecified), the growth inhibition in assay [1] was 37.1%; in assay [2] it was 31.6%; in assay [3], 43.4%; in assay [4], 20.6%; in assay [5] it was 41.2%; in assay [6] it was 39.5%.

Take `Cc1ccc(S(=O)(=O)/C(C#N)=C/n2c(=S)[nH]c3ccc([N+](=O)[O-])cc32)cc1`: the growth inhibition in assay [1] was -14.3%; in assay [2] it was -21.1%; in assay [3], -9.05%; in assay [4] it was -3.25%; in assay [5], -10.6%; in assay [6], 3.3%.

As for `Cc1cc(C)c(-c2cc(C(O)C3OC4OC(C)(C)OC4C3O)on2)c(C)c1` (stereo unspecified), the growth inhibition in assay [1] is 15.3%; in assay [2] it was -0.9%; in assay [3] it was -1.3%; in assay [4], 9.25%; in assay [5], 0.8%; in assay [6], 0.3%.

As to `Cc1cccc(CP(Cc2cccc(C)c2)CC2(Cp3c4ccccc4c4ccccc43)COC2)c1`, the growth inhibition in assay [1] was 18%; in assay [2], -0.8%; in assay [3] it was 33.4%; in assay [4], 26.9%; in assay [5], 31.6%; in assay [6], 34.5%.

On to `c1ccc(N=C2SC(=NC3CCCCC3)N(C3CCCCC3)C2=Nc2ccccc2)cc1`, for which the growth inhibition in assay [1] is 3.35%; in assay [2], -18.9%; in assay [3] it was -0.05%; in assay [4], 9.1%; in assay [5], -4.9%; in assay [6], -29.3%.

On to `CC1(C)CC(=O)C(CC2=C(N)CC(C)(C)CC2=O)=C(N)C1`, for which the growth inhibition is 1.8% in assay [1]; 5.8% in assay [2]; 9.9% in assay [3]; -13.3% in assay [4]; 10.6% in assay [5]; 31.7% in assay [6].

For `O=C(O)c1ccc(C2COc3ccc(Cl)cc3C2)cc1` (stereo unspecified), the growth inhibition in assay [1] was -10.8%; in assay [2] it was -19.8%; in assay [3], -23.8%; in assay [4], 4.7%; in assay [5] it was -19.2%; in assay [6], -24.2%.

Consider `O=C(O)COc1ccccc1C1CCCCC1`, for which the growth inhibition in assay [1] was 0.15%; in assay [2], 7.6%; in assay [3], 6.25%; in assay [4], -4.9%; in assay [5], -18.6%; in assay [6], -2.2%.

As for `CC(C)(C)/[N+]([O-])=C/C1(C2(/C=[N+](\[O-])C(C)(C)C)Cc3ccccc3C2=O)Cc2ccccc2C1=O` (stereo unspecified), the growth inhibition in assay [1] was 29.8%; in assay [2] it was 3.75%; in assay [3], 3.05%; in assay [4], 15.6%; in assay [5], 7.15%; in assay [6], 31.9%.

On to `COc1cccc2c1C1(O)C2CCCC12OCCCO2` (stereo unspecified), for which the growth inhibition in assay [1] is -26.3%; in assay [2], -10.3%; in assay [3] it was -50%; in assay [4], 6.5%; in assay [5] it was -29.4%; in assay [6], -31.2%.

For `CC(C)=CC(=O)OC(C)(C)C`, the growth inhibition in assay [1] is 11.4%; in assay [2], 1.65%; in assay [3] it was 3.35%; in assay [4], 6.1%; in assay [5] it was 7.05%; in assay [6], 23.7%.

On to `C=C(C)C1Cc2c(cc(O)c3c(=O)c4c(oc23)C(O)Oc2cc(OC)c(OC)cc2-4)O1` (stereo unspecified), for which the growth inhibition in assay [1] is 9.15%; in assay [2], -0.95%; in assay [3] it was 0.9%; in assay [4], -3.85%; in assay [5], 2.85%; in assay [6], 16.9%.

Take `CCN(CC)CCNc1cccc(Cl)c1`: the growth inhibition in assay [1] is 60.1%; in assay [2], 9.25%; in assay [3], 34.4%; in assay [4] it was 25.2%; in assay [5] it was 29.1%; in assay [6], 47.5%.

Take `O=C(O)CCCc1ccc2c(c1)CC1(C2)Cc2cc3c(cc2C1)CCCC3`: the growth inhibition in assay [1] was -11.7%; in assay [2], -32.4%; in assay [3], -16.9%; in assay [4] it was 24.2%; in assay [5] it was 18.4%; in assay [6], 7.4%.

As for `Cc1ccc2sc3cc(=O)cc(C)c-3nc2c1`, the growth inhibition in assay [1] was 14.7%; in assay [2], 0.7%; in assay [3] it was -15.1%; in assay [4], 8.35%; in assay [5], 38.4%; in assay [6], 25.4%.

As to `CC(=O)Cc1ccco1`, the growth inhibition in assay [1] is 14.5%; in assay [2], -3.35%; in assay [3], -8.8%; in assay [4], 22.5%; in assay [5], -2.2%; in assay [6] it was -10.7%.

For `COc1ccc(C2=C(OC(C)=O)c3cccn3-c3ccccc3S2)cc1`, the growth inhibition was -34.5% in assay [1]; -49.9% in assay [2]; -28.8% in assay [3]; -45.9% in assay [4]; -45.8% in assay [5]; 2.15% in assay [6].

On to `CC(C)CCNCC(C)(C)OC(=O)c1ccc([N+](=O)[O-])cc1`, for which the growth inhibition in assay [1] is 34.6%; in assay [2], 19.2%; in assay [3], 51.9%; in assay [4], 31.3%; in assay [5] it was 30.4%; in assay [6] it was 33.2%.
